Potency and outcome data for eight molecules are collected here from PubChem BioAssay (Tox21).

Several values for one entry are separate records, joined by “and”; a condition that tells them apart may be missing. Equal entries are not always repeated. Records with an inconclusive call do not appear. Some compounds were tested as several samples or in several runs, with calls that do not always agree. Activity calls are given as the source filed them. Unless noted, the call rests on the fitted dose curve; in most records, active means well fitted curve in the direction sought with a large enough effect in the repeat runs; inconclusive means weak or mixed curves; inactive means no such curve, though single readings can be large; an effect the other way counts as inactive or inconclusive.

A short description of assay [1]: qHTS assay to identify small molecule agonists of the androgen receptor (AR) signaling pathway in the presence of an antagonist - cell viability counter screen (AID 1259379). Further: nearly all actives have a fitted effect of over 25% in size. Further: potency means the concentration at half of the fitted maximal effect. The procedure, abridged: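 A CellTiter-Fluor read-out measured viability of MDA-kb2 reporter cells (MMTV promoter with AR and GR response elements). Treatment: nilutamide 3.0uM final with compounds at 15 concentrations, 16 hr, 37C, 0% CO2.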
(In qHTS, concentration-response curves come from the screen itself.)

Assay [2] in a line: qHTS assay to identify small molecule agonists of the estrogen receptor beta (ER-beta) signaling pathway - cell viability counter screen (AID 1259380). Further: nearly all actives have a fitted effect of over 30% in size. Further: potency means the concentration at half of the fitted maximal effect. The essentials:
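Cells used were ER-beta-UAS-bla HEK293T in medium with 2% charcoal-stripped FBS. They were treated for 16 hr at 37C. Viability came from CellTiter-Glo luminescence.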

Assay [3] can be described thus: qHTS assay to identify small molecule antagonists of the estrogen receptor beta (ER-beta) signaling pathway - cell viability counter screen (AID 1259382). Further: nearly all actives have a fitted effect of over 55% in size. Further: potency means the concentration at half of the fitted maximal effect. The procedure, abridged: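 Agonist-stimulated (1nM E2) ER-beta-UAS-bla HEK293T cells are incubated with library compounds for 16 hr at 37C. Cell viability is then assessed in the reporter-assay wells by adding CellTiter-Glo and reading luminescence after 30 min.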

Assay [4] can be described thus: qHTS assay to identify small molecule agonists of the estrogen receptor alpha (ER-alpha) signaling pathway in the presence of an antagonist - cell viability counter screen (AID 1259386).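 Further: cells exposed to compounds for 22 h at 37 °C before the viability read; nearly all actives have a fitted effect of over 30% in size.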 Further: potency means the concentration at half of the fitted maximal effect. The procedure, abridged:
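ICI-182,780 at 10.0nM final accompanies the compound titration (15 concentrations, 22hr, 37C) on VM7Luc4E2 cells. The CellTiter-Fluor fluorescence readout runs in the same wells as the luciferase assay.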

Assay [5] concerns the target Progesterone receptor (Homo sapiens) (UniProt P06401). The assay can be described thus: qHTS assay to identify small molecule agonists of the progesterone receptor (PR) signaling pathway (AID 1346784; calls by dose curve; further: nearly all actives have a fitted effect of over 30% in size). The procedure, abridged:
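Compounds were tested for PR agonism in HEK 293T cells bearing a beta-lactamase gene under UAS control. Treatment lasted 16 hr at 37C; signal came from fluorescence of a FRET substrate.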

Assay [6] shares this target. The assay is described as follows: qHTS assay to identify small molecule antagonists of the progesterone receptor (PR) signaling pathway (AID 1346795; active means well fitted inhibition curve with a large enough effect in the signal ratio in the repeat runs, not every such curve was filed as active; the % refers to the signal ratio). The essentials: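 In HEK293T cells bearing the PR-UAS-bla reporter, compound effects on promegestone-driven (1 nM) beta-lactamase expression are assessed after 16 hr using a fluorescent FRET substrate incubated 2 hr at room temperature.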

Assay [7] can be described thus: qHTS assay to identify small molecule antagonists of the progesterone receptor (PR) signaling pathway - cell viability counter screen (AID 1346798). Further: series mostly up to about 92 µM; nearly all actives have a fitted effect of over 50% in size. The procedure, abridged: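 Following a 4 hr attachment, PR-UAS-bla HEK293T cells in charcoal-stripped FBS medium were exposed to compounds with R5020 for 16 hr; CellTiter-Glo was added and luminescence read after 30 min at room temperature.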

The nature of assay [8]: qHTS assay to identify small molecule agonists of the progesterone receptor (PR) signaling pathway - cell viability counter screen (AID 1346799; calls by dose curve; further: nearly all actives have a fitted effect of over 45% in size). The essentials: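 Here, 3,000 PR-UAS-bla HEK293T cells per well were treated with compounds for 16 hr after a 6 hr preincubation at 37C and 5% CO2; cell viability is the CellTiter-Glo luminescence signal.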
The nature of assay [9]: qHTS assay to identify small molecule agonists of the TGF-beta/Smad signaling pathway - cell viability counter screen (AID 1346829). Further: nearly all actives have a fitted effect of over 45% in size. Further: potency means the concentration at half of the fitted maximal effect. The procedure, abridged:
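Tox21 qHTS format: SBE-bla HEK 293T cells treated with DMSO-dissolved compounds for 5 hr; CellTiter-Glo luminescence after 30 min at room temperature.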

Assay [10] can be described thus: qHTS assay to identify small molecule agonists of the TGF-beta/Smad signaling pathway (AID 1346859; active means well fitted activation curve with a large enough effect in the signal ratio in the repeat runs, not every such curve was filed as active; the % refers to the signal ratio; further: series mostly up to about 77 µM). The essentials:
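Each well held 4,000 SBE-bla HEK 293T cells incubated overnight before compound addition; 5 hr later the cleavable FRET substrate went on for 2 hr at room temperature, and fluorescence was read at two emissions.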

The target of assay [11] is Thyrotropin-releasing hormone receptor (Homo sapiens) (UniProt P34981). The assay can be described thus: qHTS assay to identify small molecule antagonists of the thyrotropin-releasing hormone receptor (TRHR) signaling pathway (AID 1346877; active means well fitted inhibition curve with a large enough effect in the repeat runs, not every such curve was filed as active; further: potency means the concentration at half of the fitted maximal effect). The essentials:
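Screening used HEK293 cells engineered with TRHR, with a brief 5 min room-temperature compound exposure preceding addition of TRH to 1 nM. The read-out was kinetic calcium-dye fluorescence, concentration-response from 15 doses in triplicate.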

Assay [12] has the same target. The assay can be described thus: qHTS assay to identify small molecule agonists of the thyrotropin-releasing hormone receptor (TRHR) signaling pathway (AID 1346891; calls by dose curve; further: potency means the concentration at half of the fitted maximal effect; on activation: series mostly up to about 58 µM). The essentials:
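Screening of agonists relied on calcium signalling in HEK293 cells expressing human TRHR: dye loading 2 h at 37 °C preceded compound addition and a 3-min fluorescence time course.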

Assay [13] in a line: Human pregnane X receptor (PXR) small molecule agonists, qHTS cell viability counter screen (AID 1346977). Further: nearly all actives have a fitted effect of over 50% in size. Further: potency means the concentration at half of the fitted maximal effect. The procedure, abridged: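 Tox21 qHTS format; PXR-Luc HepG2, 2,000/well, charcoal-stripped FBS 5%. Cpd exposure 24hr. Read: CellTiter-Fluor fluorescence, multiplexed with luciferase.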
The target in assay [14] is Estrogen receptor (Homo sapiens) (UniProt P03372). The assay can be described thus: qHTS assay to identify small molecule agonists of the estrogen receptor alpha (ER-alpha) signaling pathway in the presence of an antagonist (AID 1259383; calls by dose curve; further: top concentration of the series differs between compounds; nearly all actives have a fitted effect of over 15% in size). The procedure, abridged:
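Using VM7Luc4E2 cells seeded 24hr before treatment, antagonist ICI-182,780 (10.0nM final) was added, followed by compounds at 15 concentrations. Plates incubated 22hr; ONE-Glo luminescence quantified reporter activity.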

The nature of assay [15]: qHTS assay to identify small molecule agonists or antagonists of the thyroid stimulating hormone receptor (TSHR) signaling pathway - wild type cell line counter screen (AID 1259384; calls by dose curve). The procedure, abridged:
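Wild-type Hek293 cells, 800/well, 18 h at 37C, then compound with Ro20-1724 for 30 min RT. cAMP by HTRF (cAMP-d2/anti-cAMP cryptate), 1 h RT, fluorescence read. 15 concentrations, triplicates.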

In assay [16] the target is Thyrotropin receptor (Homo sapiens) (UniProt P16473). The assay is described as follows: qHTS assay to identify small molecule antagonists of the thyroid stimulating hormone receptor (TSHR) signaling pathway (AID 1259385; calls by dose curve; further: nearly all actives have a fitted effect of over 20% in size; further: potency means the concentration at half of the fitted maximal effect). The procedure, abridged: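 TSHR-HEK293 cells (800/well) plated 18 h, then compounds with Ro20-1724 and TSH at 1.5 ng/mL final, 30 min at room temperature. cAMP quantified by HTRF (cAMP-d2/anti-cAMP-cryptate, 1 h); 15 concentrations in triplicate.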
Chain of Thyrotropin receptor (Homo sapiens) (P16473 whole entry, looked up): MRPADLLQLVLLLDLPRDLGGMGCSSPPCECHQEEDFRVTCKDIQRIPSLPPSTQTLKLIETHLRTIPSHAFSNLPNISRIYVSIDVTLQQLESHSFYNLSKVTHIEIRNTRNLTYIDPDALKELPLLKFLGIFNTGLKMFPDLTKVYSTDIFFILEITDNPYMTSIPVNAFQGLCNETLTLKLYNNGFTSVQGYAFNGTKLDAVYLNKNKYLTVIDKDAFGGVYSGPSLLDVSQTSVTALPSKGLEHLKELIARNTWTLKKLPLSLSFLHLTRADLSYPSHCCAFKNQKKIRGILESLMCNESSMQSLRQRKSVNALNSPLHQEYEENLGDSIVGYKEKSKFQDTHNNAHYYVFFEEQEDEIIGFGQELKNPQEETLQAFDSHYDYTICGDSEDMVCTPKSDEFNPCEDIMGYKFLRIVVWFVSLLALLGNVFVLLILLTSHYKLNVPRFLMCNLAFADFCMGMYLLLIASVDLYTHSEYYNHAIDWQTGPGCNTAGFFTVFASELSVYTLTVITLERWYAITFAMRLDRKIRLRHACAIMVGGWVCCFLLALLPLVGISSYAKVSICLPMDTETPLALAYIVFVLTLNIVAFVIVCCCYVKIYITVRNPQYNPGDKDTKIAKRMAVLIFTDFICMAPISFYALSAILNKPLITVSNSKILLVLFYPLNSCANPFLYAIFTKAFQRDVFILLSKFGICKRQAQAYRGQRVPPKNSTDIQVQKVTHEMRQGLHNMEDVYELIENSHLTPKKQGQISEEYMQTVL

The nature of assay [17]: qHTS assay to identify small molecule antagonists of the TGF-beta/Smad signaling pathway - cell viability counter screen (AID 1346824). Further: nearly all actives have a fitted effect of over 50% in size. The procedure, abridged: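 SBE-bla HEK 293T cells, incubated overnight, then compound plus 0.25 ng/mL TGF-beta1 (stock added) for 5 hr at 37 C. Viability was read in the same wells by CellTiter-Glo luminescence after 30 min at room temperature.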
On the % scale 0 is the no-effect control and ±100 the full control effect.

Chain of Progesterone receptor (Homo sapiens) (P06401 whole entry, looked up): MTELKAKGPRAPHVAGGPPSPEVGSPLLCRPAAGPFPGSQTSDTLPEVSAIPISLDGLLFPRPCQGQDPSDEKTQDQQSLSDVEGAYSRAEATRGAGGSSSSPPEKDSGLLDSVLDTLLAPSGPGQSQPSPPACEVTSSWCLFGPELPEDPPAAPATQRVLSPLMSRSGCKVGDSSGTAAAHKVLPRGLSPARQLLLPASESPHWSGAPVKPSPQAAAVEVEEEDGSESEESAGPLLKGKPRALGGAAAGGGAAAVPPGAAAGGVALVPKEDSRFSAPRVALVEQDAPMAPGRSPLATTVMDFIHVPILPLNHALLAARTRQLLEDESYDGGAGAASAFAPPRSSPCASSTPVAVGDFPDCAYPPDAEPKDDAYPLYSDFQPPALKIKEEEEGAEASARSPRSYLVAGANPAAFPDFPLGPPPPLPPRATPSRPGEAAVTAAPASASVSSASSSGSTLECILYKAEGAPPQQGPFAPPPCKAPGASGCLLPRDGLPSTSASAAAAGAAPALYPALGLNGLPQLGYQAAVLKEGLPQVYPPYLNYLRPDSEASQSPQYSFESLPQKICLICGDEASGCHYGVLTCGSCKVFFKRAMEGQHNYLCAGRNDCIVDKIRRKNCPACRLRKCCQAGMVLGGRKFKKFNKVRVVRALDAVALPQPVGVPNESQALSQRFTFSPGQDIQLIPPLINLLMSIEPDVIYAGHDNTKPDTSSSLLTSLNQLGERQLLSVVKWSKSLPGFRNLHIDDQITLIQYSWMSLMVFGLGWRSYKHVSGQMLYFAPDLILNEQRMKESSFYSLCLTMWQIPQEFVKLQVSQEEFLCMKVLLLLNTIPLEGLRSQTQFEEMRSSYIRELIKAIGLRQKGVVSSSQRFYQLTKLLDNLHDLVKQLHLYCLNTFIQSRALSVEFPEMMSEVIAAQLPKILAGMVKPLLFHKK
Chain of Thyrotropin-releasing hormone receptor (Homo sapiens) (P34981 whole entry, looked up): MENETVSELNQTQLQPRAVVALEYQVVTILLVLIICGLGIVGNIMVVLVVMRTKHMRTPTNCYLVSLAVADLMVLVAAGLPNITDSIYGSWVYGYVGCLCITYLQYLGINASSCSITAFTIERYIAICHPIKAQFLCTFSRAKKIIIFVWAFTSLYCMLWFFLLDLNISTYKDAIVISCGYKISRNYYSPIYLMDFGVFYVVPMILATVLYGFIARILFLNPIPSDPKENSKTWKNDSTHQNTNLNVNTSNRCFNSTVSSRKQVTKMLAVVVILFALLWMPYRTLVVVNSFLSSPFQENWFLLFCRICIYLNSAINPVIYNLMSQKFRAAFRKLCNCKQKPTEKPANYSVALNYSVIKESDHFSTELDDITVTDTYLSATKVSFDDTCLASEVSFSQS
Chain of Estrogen receptor (Homo sapiens) (P03372 whole entry, looked up): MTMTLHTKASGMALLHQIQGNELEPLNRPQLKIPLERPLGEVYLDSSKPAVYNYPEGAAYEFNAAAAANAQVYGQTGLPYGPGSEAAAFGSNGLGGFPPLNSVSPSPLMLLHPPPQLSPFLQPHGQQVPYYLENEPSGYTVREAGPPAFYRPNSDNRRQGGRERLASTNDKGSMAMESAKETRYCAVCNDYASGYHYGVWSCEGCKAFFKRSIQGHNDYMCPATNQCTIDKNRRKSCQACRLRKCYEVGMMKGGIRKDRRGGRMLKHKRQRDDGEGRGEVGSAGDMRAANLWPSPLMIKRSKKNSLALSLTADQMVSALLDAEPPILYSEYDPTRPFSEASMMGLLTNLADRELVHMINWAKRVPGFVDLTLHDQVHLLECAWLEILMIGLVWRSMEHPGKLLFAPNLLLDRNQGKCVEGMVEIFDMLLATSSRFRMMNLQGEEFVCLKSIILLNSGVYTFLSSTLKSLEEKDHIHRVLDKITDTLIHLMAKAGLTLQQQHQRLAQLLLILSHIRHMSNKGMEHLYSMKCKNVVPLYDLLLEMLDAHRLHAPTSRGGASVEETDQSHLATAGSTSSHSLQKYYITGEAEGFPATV

As for `CCCCNC(=O)NS(=O)(=O)c1ccc(C)cc1`, the Potency result in [1], in assay [2], in [3], in assay [4], in assay [5] and in assay [6] was “inactive” each time. The Potency result in assay [7], in assay [8], in assay [9], in [11], in assay [12] and in [13] was “inactive” in each case. The molecule was classed as inactive in assay [10].
Regarding `NC(=O)n1c(O)c(C(=O)c2cccs2)c2cc(Cl)ccc21`, the Potency in assay [1] and in assay [4] was 29.8 µM (active) throughout. Also, the Potency result in [3], in [14], in assay [15], in [16], in [5] and in [17] was “inactive” each time. Also, the Potency entry in [9], in [11] and in assay [12] was “inactive” throughout. The molecule was classed as inactive in assay [10].
Turning to `CC/C(=C(\c1ccccc1)c1ccc(OCCN(C)C)cc1)c1ccccc1`, the Potency in assay [1] was 69 µM (active) and 48.9 µM (active) and 48.6 µM (active); in [2], 24.5 µM (active) [middle of 5 runs]; in assay [3], 27.3 µM (active) and 21.9 µM (active) and 29.8 µM (active); in [16], 61.5 µM (active) and 21.1 µM (active); in assay [4], “inactive and 61.6 µM (active)”; in [9] it was 55.3 µM (active) and inactive. Besides, the Potency in assay [11] is 12.1 µM (active) and inactive; in assay [12] it was 15.6 µM (active) and inactive; in [13], 25.1 µM (active) [middle of 5 runs]. Further, the Potency result in assay [15] and in assay [5] was “inactive” throughout. Also, the outcome in assay [10] was inactive.
In the case of `Nc1ccc(O)c([N+](=O)[O-])c1`, the Potency in [1] was 27.3 µM (active); in [4], 43.3 µM (active). Moreover, the Potency result in [3], in assay [14], in [17], in assay [9], in assay [11] and in assay [12] was “inactive” in each case. Besides, the outcome in assay [10] was inactive.
On to `O=C1NC(=O)C(c2ccccc2)(c2ccccc2)N1`, for which the Potency result in assay [1], in assay [2], in [3], in [15], in assay [16] and in assay [4] was “inactive” throughout. The Potency entry in [5], in assay [6], in [7], in assay [8], in assay [9] and in assay [11] was “inactive” in each case. The Potency entry in assay [12] and in assay [13] was “inactive” throughout. In assay [10], the molecule was classed as inactive.
As for `Cc1ccc(S(=O)(=O)O)cc1`, the Potency entry in [1], in [2], in assay [3], in [4], in assay [5] and in assay [6] was “inactive” each time. Moreover, the Potency entry in assay [7], in assay [8], in [17], in assay [9] and in assay [13] was “inactive” throughout. Further, in assay [10], the molecule was called inactive.
For the molecule `CN1CCC[C@H]1c1cccnc1`, the Potency entry in assay [1], in assay [2], in [3], in [4], in [5] and in assay [6] was “inactive” in each case. Also, the Potency result in [7], in assay [8], in assay [17], in assay [9], in [11] and in assay [12] was “inactive” each time. Also, the Potency entry in [13] was “inactive”. For the same molecule, the result in assay [10] was inactive.
`Nc1ccc([N+](=O)[O-])cc1O`: the results for the Potency in assay [1], in assay [4] and in assay [13] were 30.6 µM (active), 27.3 µM (active) and 30.6 µM (active), respectively. Besides, the Potency entry in [3] and in assay [9] was “inactive” throughout. Also, the molecule was called inactive in assay [10].
